Consider twelve molecules from PubChem BioAssay (NCATS).

Test [1] is described as follows: qHTS of pediatric cancer cell lines to identify multiple opportunities for drug repurposing: Primary screen for A673 cells (AID 1347092). Also: nearly all actives have a fitted effect of over 45% in size. Also: potency is read from the fitted curve at half-maximal effect. In a few lines: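 48 h compound exposure, A673, 500-1,000 cells/well, 37 degrees C/5% CO2. MIPE: 11-point, 0.78 nM-46 µM; NPC: 8-point, 0.59 nM-46 µM (final). Readout CellTiter-Glo luminescence after 15 min RT.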
Test [2] in a line: qHTS of pediatric cancer cell lines to identify multiple opportunities for drug repurposing: Primary screen for NB-EBc1 cells (AID 1347095). Put shortly: (§1)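 Cells plated at 500-1,000/well in growth medium, compounds added after 5 h. MIPE tested at 11 points (from 0.78 nM), NPC at 8 points (from 0.59 nM). CellTiter-Glo luminescence after 48 h; concentration-response curves from primary screen.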

The nature of test [3]: qHTS of pediatric cancer cell lines to identify multiple opportunities for drug repurposing: Primary screen for Saos-2 cells (AID 1347097). Also: nearly all actives have a fitted effect of over 40% in size. Also: potency is read from the fitted curve at half-maximal effect. Put shortly: as §1
The nature of test [4]: qHTS of pediatric cancer cell lines to identify multiple opportunities for drug repurposing: Primary screen for SK-N-SH cells (AID 1347098). Also: nearly all actives have a fitted effect of over 65% in size. Also: potency is read from the fitted curve at half-maximal effect. In a few lines:
(§2)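 Cells (500-1,000/well) rested 5 h, then received compounds for 48 h; metabolically active cells were measured by CellTiter-Glo luminescence. Final concentrations spanned up to 46 µM (MIPE, 11-point) or 0.59 nM-46 µM (NPC, 8-point) in primary screens, 11-point in follow-ups.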

Test [5] can be described thus: qHTS of pediatric cancer cell lines to identify multiple opportunities for drug repurposing: Primary screen for LAN-5 cells (AID 1347100). Also: potency is read from the fitted curve at half-maximal effect. In a few lines: (§3)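 Viability after 48 h compound treatment at 37C, 500-1,000 cells/well, read as ATP luminescence with CellTiter-Glo. Primary screens used 11-point (MIPE, 0.78 nM-46 µM) or 8-point (NPC, 0.59 nM-46 µM) final concentrations; follow-up screens used 11-point dilutions.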

Test [6] in a line: qHTS of pediatric cancer cell lines to identify multiple opportunities for drug repurposing: Primary screen for Rh18 cells (AID 1347102). Also: nearly all actives have a fitted effect of over 65% in size. Also: potency is read from the fitted curve at half-maximal effect. In a few lines:
as §3

The nature of test [7]: qHTS of pediatric cancer cell lines to identify multiple opportunities for drug repurposing: Primary screen for OHS-50 cells (AID 1347103). Also: nearly all actives have a fitted effect of over 40% in size. Also: potency is read from the fitted curve at half-maximal effect. Put shortly:
as §2

Test [8] in a line: qHTS of pediatric cancer cell lines to identify multiple opportunities for drug repurposing: Primary screen for RD cells (AID 1347104). Also: nearly all actives have a fitted effect of over 55% in size. Also: potency is read from the fitted curve at half-maximal effect. Put shortly:
as §1

A short description of test [9]: qHTS of pediatric cancer cell lines to identify multiple opportunities for drug repurposing: Primary screen for MG 63 (6-TG R) cells (AID 1347105). Also: nearly all actives have a fitted effect of over 50% in size. Also: potency is read from the fitted curve at half-maximal effect. In a few lines: as §1
Test [10] in a line: qHTS of pediatric cancer cell lines to identify multiple opportunities for drug repurposing: Primary screen for control Hh wild type fibroblast cells (AID 1347106).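 Also: series mostly up to about 46 µM; a drop in luminescence marks cytotoxicity and a rise apparent proliferation; nearly all actives have a fitted effect of over 55% in size.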 Put shortly: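 Cells (500-1,000/well) in growth media were settled 5 h at 37 degrees C, then given compounds for 48 h. Viability was read as CellTiter-Glo luminescence. Primary runs used MIPE at 11 points (0.78 nM-46 µM) and NPC at 8 points (0.59 nM-46 µM); follow-ups used 11 points.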

Test [11] can be described thus: qHTS of pediatric cancer cell lines to identify multiple opportunities for drug repurposing: Primary screen for BT-37 cells (AID 1347094). Also: potency is read from the fitted curve at half-maximal effect. Put shortly:
as §1

Test [12] is described as follows: qHTS of pediatric cancer cell lines to identify multiple opportunities for drug repurposing: Primary screen for BT-12 cells (AID 1347101). Also: nearly all actives have a fitted effect of over 25% in size. Also: potency is read from the fitted curve at half-maximal effect. Put shortly: as §2
A short description of test [13]: qHTS of pediatric cancer cell lines to identify multiple opportunities for drug repurposing: Primary screen for Rh30 cells (AID 1347107). Also: series mostly up to about 46 µM; nearly all actives have a fitted effect of over 75% in size. Put shortly: as §3
A short description of test [14]: qHTS of pediatric cancer cell lines to identify multiple opportunities for drug repurposing: Primary screen for Rh41 cells (AID 1347108). Also: nearly all actives have a fitted effect of over 70% in size. Also: potency is read from the fitted curve at half-maximal effect. Put shortly:
as §1

Test [15] in a line: qHTS of pediatric cancer cell lines to identify multiple opportunities for drug repurposing: Primary screen for SK-N-MC cells (AID 1347093). Also: potency is read from the fitted curve at half-maximal effect. Put shortly: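 Metabolically active cells were quantified by ATP-dependent luminescence (CellTiter-Glo, 15 min at room temperature) following 48 h treatment. Cells had been plated at 500-1,000 per well and settled for 5 h beforehand.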
Test [16] in a line: qHTS of pediatric cancer cell lines to identify multiple opportunities for drug repurposing: Primary screen for SJ-GBM2 cells (AID 1347091). In a few lines:
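Viability measured as metabolically active cells via CellTiter-Glo luminescence following 48 hours of compound exposure, 11-point dilutions in confirmatory testing. 500-1,000 cells/well plated 5 hours before dosing; controls were DMSO and 2.3 µM bortezomib.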

The nature of test [17]: qHTS of pediatric cancer cell lines to identify multiple opportunities for drug repurposing: Primary screen for U-2 OS cells (AID 1347096). Also: nearly all actives have a fitted effect of over 50% in size. Put shortly: as §3
Test [18] in a line: qHTS of pediatric cancer cell lines to identify multiple opportunities for drug repurposing: Primary screen for NB1643 cells (AID 1347099). Also: nearly all actives have a fitted effect of over 50% in size. In a few lines: as §1
Test [19] in a line: qHTS of pediatric cancer cell lines to identify multiple opportunities for drug repurposing: Confirmatory screen for NB1643 cells (AID 1347109). Also: nearly all actives have a fitted effect of over 45% in size. Also: potency is read from the fitted curve at half-maximal effect. In a few lines:
as §3

Test [20] is described as follows: qHTS of pediatric cancer cell lines to identify multiple opportunities for drug repurposing: Confirmatory screen for A673 cells (AID 1347110).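 Also: potency is read from the fitted curve at half-maximal effect; cells exposed to compound for 48 h before the viability read; nearly all actives have a fitted effect of over 65% in size.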 In a few lines: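 Concentration-response curves came straight from titrations: 11 points (0.78 nM to 46 µM) for MIPE and several concentrations (0.59 nM to 46 µM) for NPC in primary, 11 points in follow-up. Readout: ATP luminescence at 48 h.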

“And” between values parts separate entries of the source, which are not always exact repeats. Equal entries are not always repeated. Records with an inconclusive call do not appear. The source made the active and inactive calls. Calls follow the shape of the dose curve; as a rule, active = well fitted curve in the direction sought with a large enough effect; inconclusive = small, poorly fitted or top-dose-only effect, or another doubt; inactive = no such curve, though single readings can be large; an effect the other way counts as inactive or inconclusive.

Regarding `CNCCCC12CCC(c3ccccc31)c1ccccc12`, the Potency was 21.1 µM (active) and 23.5 µM (active) in [1]; 26400 nM (active) in [3]; 13.7 µM (active) in test [4]; 18.8 µM (active) and 18.7 µM (active) in [6]; 27.6 µM (active) and 24.3 µM (active) in test [7]; 29.6 µM (active) in test [8]. Also, the Potency in test [9] is 16.8 µM (active). Further, the Potency result in test [2], in [5] and in test [10] was “inactive” each time.
For the molecule `COc1ccc2c(c1)c(CC(=O)O)c(C)n2C(=O)c1ccc(Cl)cc1`, the Potency result in test [11], in test [2], in [5], in test [12], in test [6] and in [7] was “inactive” throughout. For the same molecule, the Potency result in test [9], in test [10] and in test [14] was “inactive” throughout. In test [13], the call was inactive.
On to `CN(C)C(=O)C(CCN1CCC(O)(c2ccc(Cl)cc2)CC1)(c1ccccc1)c1ccccc1`, for which the Potency in test [1] is 18.7 µM (active); in test [15], 18700 nM (active); in [11], 24.3 µM (active); in [4], 24.1 µM (active) and 15.4 µM (active); in test [5], 18.7 µM (active); in test [12] it was 19.3 µM (active) and 21.9 µM (active). For the same molecule, the Potency in test [6] was 20.9 µM (active); in test [7], 21.7 µM (active) and 19.5 µM (active); in [8], 26.4 µM (active) and 26.6 µM (active); in test [14], 18.7 µM (active) and 16.8 µM (active). For the same molecule, the Potency result in [2] and in [3] was “inactive” each time.
As to `CC(COc1ccccc1)N(CCCl)Cc1ccccc1` (stereo unspecified), the Potency result in test [16], in test [15], in test [17], in test [4], in [18] and in test [5] was “inactive” each time. The Potency entry in test [6], in test [8], in [9], in test [10] and in test [14] was “inactive” in each case. Also, the Potency in test [12] was 9.68 µM (active); in [7], 24.3 µM (active); in [19], 16.5 µM (active).
As to `N[C@@H](Cc1c[nH]c2ccc(O)cc12)C(=O)O`, the Potency result in [16], in [1], in [17], in [3], in test [18] and in test [5] was “inactive” each time. Also, the Potency entry in test [12], in [6], in [7], in [9], in test [10] and in test [14] was “inactive” each time. Further, the molecule was called inactive in test [13].
Turning to `CC(C)C(=O)Nc1ccc([N+](=O)[O-])c(C(F)(F)F)c1`, the Potency in test [1] is 0.0118 µM (active); in test [3], 590 nM (active); in test [4], 12.1 µM (active); in [12] it was 11 µM (active); in [7], 24.6 µM (active) and 432 nM (active); in test [14] it was 11.8 µM (active). In test [20], the Potency was 10.4 µM (active). The Potency result in test [2], in test [17], in [5], in test [6] and in test [19] was “inactive” throughout. In addition, the molecule was called inactive in test [13].
For `CC12CC3CC(C)(C1)CC(N)(C3)C2`, the Potency entry in [16], in test [11], in test [2], in [17], in test [5] and in [12] was “inactive” throughout. The Potency result in test [6], in test [9] and in [10] was “inactive” in each case. Moreover, in test [4], the Potency was 27.1 µM (active). The call in test [13] was inactive.
Consider `CN1CCN(CCCN2c3ccccc3Sc3ccc(Cl)cc32)CC1`, for which the Potency in test [1] was 9.35 µM (active); in test [15], 41.8 nM (active); in test [11], 9.68 µM (active); in test [3], 235 nM (active); in test [4] it was 24.4 µM (active); in [5] it was 9.35 µM (active). For the same molecule, the Potency in [12] is 6.11 µM (active); in [7], 9.68 µM (active); in test [20], 7.37 µM (active). In addition, the Potency entry in [2], in test [17] and in [14] was “inactive” each time. The outcome in test [13] was inactive.
As for `CC(C)NCC(O)c1ccc(O)c(O)c1` (stereo unspecified), the Potency in [1] was 1.18 µM (active); in test [15], 935 nM (active). Further, the Potency entry in [17], in test [4], in [12], in test [7], in [10] and in [19] was “inactive” each time.
Consider `Clc1ccccc1C(c1ccccc1)(c1ccccc1)n1ccnc1`, for which the Potency in test [3] was 26.6 µM (active) and 33.2 µM (active). Besides, the Potency result in test [4], in test [5], in test [6], in test [9] and in test [10] was “inactive” each time. Also, in [13], the result was inactive.
With `O=C1Cc2cc(CCN3CCN(c4nsc5ccccc45)CC3)c(Cl)cc2N1`, the Potency result in test [16], in test [2], in test [17], in test [4], in test [5] and in test [12] was “inactive” in each case. The Potency result in test [6], in [9], in test [10] and in test [14] was “inactive” in each case. Besides, in [13], the result was inactive.
For the molecule `COc1cc2nc(N3CCN(C(=O)C4COc5ccccc5O4)CC3)nc(N)c2cc1OC` (stereo unspecified), the Potency in test [1] was 18.7 µM (active); in test [4], 19.2 µM (active); in test [6] it was 26.4 µM (active); in [7], 24.6 µM (active). For the same molecule, the Potency entry in [2], in test [5], in test [9] and in test [14] was “inactive” in each case. Besides, the molecule was classed as inactive in test [13].
